Screening data deposited in PubChem by several laboratories.
GIRK2 activator = Activates human GIRK2-containing potassium channels | activation (% efficacy), % for hits at 37.5 µM | HEK293 GIRK2/NPY4 cells, thallium flux fluorescence | 34,000 tested, under 10 active | P48051 | AID 1259324;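 active = primary screen hit, no activity in plain HEK293 cells, and in GIRK2-only cells above 5% efficacy rising with concentration; inactive = the rest, including fluorescent compounds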;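 note: efficacy is normalized control-subtracted fluorescence 15 s after thallium addition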
Target sequence (P48051 whole entry, looked up): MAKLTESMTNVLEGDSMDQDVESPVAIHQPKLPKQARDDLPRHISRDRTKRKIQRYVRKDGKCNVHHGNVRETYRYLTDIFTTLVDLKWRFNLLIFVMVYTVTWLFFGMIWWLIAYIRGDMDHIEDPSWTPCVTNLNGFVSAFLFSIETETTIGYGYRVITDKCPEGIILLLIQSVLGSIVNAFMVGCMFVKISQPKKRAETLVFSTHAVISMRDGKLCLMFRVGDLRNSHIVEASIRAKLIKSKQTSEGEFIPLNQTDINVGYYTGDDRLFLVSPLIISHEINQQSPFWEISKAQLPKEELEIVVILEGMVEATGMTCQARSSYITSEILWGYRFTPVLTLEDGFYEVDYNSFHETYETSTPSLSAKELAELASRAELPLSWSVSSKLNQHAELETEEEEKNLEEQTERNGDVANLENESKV
AMPAR-TARP mod = modulates AMPAR-stargazin complexes; 40,000 tested, 3.5% active; calls only at 30 µM; O88602+P19491; HEK293 GluA2+stargazin, membrane potential dye (FDSS), glutamate EC50; hits were called plate by plate, in both directions;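 active = any of four per-well response measures lying three or more SD from its plate-wide compound average, in either direction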
Active calls of the source: *; i = inactive; . = not tested or not shown; + = active, no number. Only a selection was taken, and hits are over-represented in it overall.

SMILES | GIRK2 activator | AMPAR-TARP mod
COc1cccc(S(=O)(=O)NCCC(O)C2CC2)c1 (stereo not given) | i | +
CSCCC(C)(O)CNC(=O)c1cc2ccccc2oc1=O (stereo not given) | i | i
COC(=O)c1scc(-c2ccccc2)c1S(=O)(=O)N1CCC(C(N)=O)(N2CCCCC2)CC1 | . | i
CCc1ccc(Oc2cc(N3CCC(C(=O)NCc4ccc(SC)cc4)CC3)ncn2)cc1 | i | i
COc1ccc(OCC(=O)NCC2CCN(C(C)C)CC2)cc1 | i | .
CC(C)Sc1ccc(CC(=O)N2CC3CC2C(=O)O3)cc1 (stereo not given) | i | i
O=C(N(c1cccc(Cl)c1)C1C=CS(=O)(=O)C1)C(F)(F)F (stereo not given) | i | i
COc1ccc(OC)c2sc(NC(=O)c3ccnn3C)nc12 | . | +
COc1ccc(S(=O)(=O)NCc2cccnc2)cc1N(C)S(=O)(=O)c1ccc(C)cc1 | i | i
O=C(CSc1nc(=O)n(CCCO)c2c1CCC2)N1CCc2ccccc21 | i | +
CN1CCN(C(=O)C(=O)Nc2c3c(nn2-c2cccc(Cl)c2)CSC3)CC1 | i | i
COc1ccc(OC)c(S(=O)(=O)Nc2cccc(N3CCCCC3=O)c2)c1 | i | i
CSCCC(C)(O)CNS(=O)(=O)c1ccc(Cl)s1 (stereo not given) | i | +
CCn1nccc1C(=O)Nc1ccc2c(c1)OCCO2 | i | i
CCC(C(=O)NCC1CCN(C(=O)/C=C/c2ccco2)CC1)c1ccccc1 (stereo not given) | i | i
Cc1cc(NC(=O)C2CC(=O)N(c3ccccc3)C2)n(C2CCS(=O)(=O)C2)n1 (stereo not given) | i | i
COc1cccc(C(CNC(=O)C(=O)NCc2cccs2)N2CCOCC2)c1 (stereo not given) | i | i
O=C(CCCCn1c(=O)c2ccccc2n(CC(=O)NC2CCCCC2)c1=O)NC1CCCCC1 | i | +
CCOC(=O)C1CCCN(C(=O)CCc2csc(NC(=O)c3cccs3)n2)C1 (stereo not given) | i | i
O=C(NCc1cccs1)C(=O)NCC1CCN(Cc2cccs2)CC1 | i | i
CC(C)CCNC(=O)CCc1csc(NC(=O)c2ccc[nH]c2=O)n1 | . | i
Cc1ccc(-n2nc3c(c2-n2cccc2)CN(C(=O)c2ccc(F)c(F)c2)C3)cc1 | i | i
CC(C)S(=O)(=O)c1ccc(C(=O)Nc2nc(-c3ccc(Cl)s3)cs2)cc1 | . | i
Cc1cccc(-n2ncc3c(=O)[nH]c(-n4nc(C)cc4NC(=O)C4CC4)nc32)c1 | i | i
Cc1nnsc1C(=O)Nc1nnc(-c2ccnn2C)o1 | i | i
SMILES | GIRK2 activator | AMPAR-TARP mod
CCOc1ccc(N2C(=O)/C(=C\c3ccc(O)cc3)SC2=S)cc1 | . | +
CC(C)c1ccc(-n2nnc(C(=O)NC3CCCCC3)c2N)cc1 | i | i
COCCNC(=O)C(=O)Nc1c2c(nn1-c1ccc(Cl)cc1)CS(=O)(=O)C2 | . | +
CCOc1ccc2ccccc2c1C(=O)NCC1COC2(CCCCC2)O1 (stereo not given) | i | +
COc1ccc(N(Cc2cccc(Cl)c2)S(=O)(=O)c2ccc3nncn3c2)cc1 | i | i
CCn1nc(C(=O)N=c2sc3cc(OC)ccc3n2CCSC)cc1C | i | .
CN1C(=O)C2C(c3ccc([N+](=O)[O-])cc3)NN(C)C2C1=O (stereo not given) | . | +
CC(=O)c1sc(=Nc2ccccc2Cl)n(CCCN2CCOCC2)c1C | i | +
O=C(Nc1cc(-c2ccccc2)nn1CCO)c1ccc(Cl)s1 | i | +
O=C(/C=C/c1ccccc1)NCC1CCN(C(=O)c2cc3ccccc3o2)CC1 | i | +
COc1ccc(CNC(=O)c2sccc2S(=O)(=O)N2CCN(c3ccccc3F)CC2)cc1 | i | .
O=C(CC1CCCCN1S(=O)(=O)c1ccccc1)NCc1cccs1 (stereo not given) | . | i
CCOc1ccc(NC2=C/C(=N/S(=O)(=O)c3ccc(OC)cc3)c3ccccc3C2=O)cc1 | . | i
CCCCN1CC(c2nc3ccccc3n2CCOc2ccccc2)CC1=O (stereo not given) | . | i
O=C(Nc1nnc(Cc2cccs2)o1)c1ccco1 | i | i
CC(=O)N1CCN(c2oc(-c3ccccc3C)nc2S(=O)(=O)c2ccc(C)cc2)CC1 | i | +
COc1ccc(NS(=O)(=O)c2c(C)cc(C)c(N(C)S(C)(=O)=O)c2C)cc1 | i | +
O=C(Nc1cccc(C(F)(F)F)c1)c1cc(-c2ccccc2)nc2ccccc12 | . | i
O=C(NCC(O)(c1cccs1)C1CC1)C1(c2ccc(Cl)cc2)CCCC1 (stereo not given) | i | i
CCOc1ccc(-n2nnnc2CN2CCN(C(=O)c3c(F)cccc3Cl)CC2)cc1 | i | +
C=CCN(CC=C)C(=O)c1cc(-c2ccccc2)nc2ccccc12 | . | +
